Potency, max response and outcome data for 7 compounds are collected here from PubChem BioAssay (NCATS).

Records with an inconclusive call do not appear. A number with no mark means an inactive call. The source made the active and inactive calls. Calls come from the whole dose curve; as a rule, active = well fitted inhibition curve with a large enough effect; inconclusive = small, poorly fitted or top-dose-only effect; inactive = flat fitted curve, though single readings scatter.

Assay [1] relates to PC49. Briefly: qHTS profiling for inhibitors of Plasmodium falciparum proliferation (AID 504749). Note: potency is the fitted concentration of half-maximal effect. To be noted: P. falciparum in erythrocytes, SYBR Green DNA, 72 h; series mostly up to 28.7 µM. The gist of the method:
(§1)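 Infected RBCs, 0.3% parasitemia/2.5% Hct final; cpd 72 h, 37 C, 5% CO2; lysis buffer with saponin/triton/SYBR Green I, o/n RT dark; FI 485/535; norm. to artemisinin (0.29 uM) and DMSO.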
(In qHTS, concentration-response curves come from the screen itself.)

In assay [2] the test system is TAB165. The assay is described as above. As to conditions: P. falciparum in erythrocytes, SYBR Green DNA, 72 h; series mostly up to 28.7 µM. The method in brief: as §1
In assay [3] the test system is CRL-7250. Briefly: Cytotoxic Profiling of Annotated Libraries Using Quantitative High-Throughput Screening (AID 1296008). For max response: % is set by controls: 0 for no effect and ±100 for the full control effect. As to conditions: Five cell lines viability, CellTiter-Glo ATP luminescence, 48-72 h; active compounds read low. The gist of the method:
(§2)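 Cytotoxicity was measured as CellTiter-Glo ATP luminescence, read after 10 min at room temperature. Compound treatment of the cells lasted 48 or 72 hr at 37 degrees Celsius in a qHTS format.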
(In general: ATP-based viability assays read luminescence as a measure of living cells.)

For assay [4], the system named is HEK293. The description is as above. As to conditions: Five cell lines viability, CellTiter-Glo ATP luminescence, 48-72 h; active compounds read low. The gist of the method:
as §2

Assay [5] has as its system HaCat. Described as above. As to conditions: Five cell lines viability, CellTiter-Glo ATP luminescence, 48-72 h; active compounds read low. The method in brief:
as §2

For assay [6], the system named is KB-3-1. The description is as above. To be noted: Five cell lines viability, CellTiter-Glo ATP luminescence, 48-72 h, active compounds read low. The gist of the method:
as §2

Assay [7] relates to NIH3T3. Described as above. To be noted: Five cell lines viability, CellTiter-Glo ATP luminescence, 48-72 h; active compounds read low. The gist of the method: as §2
The subject of assay [8] is HACAT. Briefly: qHTS assay to identify novel small-molecules to repurpose for Merkel cell carcinoma treatment (AID 1296009). To be noted: MCC and control cell lines, CellTiter-Glo viability, 72 h; at 44.8 µM (top of the series) unless noted. The gist of the method: (§3)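 72 hr, 37 degree celsius; NPC 8-pt / MIPE 11-pt dose response; compound pinned in DMSO; CellTiter-Glo, 10 min RT, luminescence; normalized to no-cell and DMSO controls.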

The test system of assay [9] is HEK293T. Described as above. To be noted: MCC and control cell lines, CellTiter-Glo viability, 72 h; at 44.8 µM (top of the series) unless noted. The gist of the method:
as §3

Assay [10] relates to MCC-13. The description is as above. To be noted: MCC and control cell lines, CellTiter-Glo viability, 72 h; series mostly up to 46 µM. The gist of the method: as §3
Assay [11] concerns MCC-26. The description is as above. As to conditions: MCC and control cell lines, CellTiter-Glo viability, 72 h; series mostly up to 46 µM. The method in brief:
as §3

Assay [12] has as its system MKL-1. The description is as above. To be noted: MCC and control cell lines, CellTiter-Glo viability, 72 h; series mostly up to 46 µM. The method in brief: as §3
The subject of assay [13] is MKL-2. Described as above. As to conditions: MCC and control cell lines, CellTiter-Glo viability, 72 h; series mostly up to 46 µM. The method in brief:
as §3

For assay [14], the system named is PC26. Briefly: qHTS profiling for inhibitors of Plasmodium falciparum proliferation (AID 504749). Note: potency is the fitted concentration of half-maximal effect. As to conditions: P. falciparum in erythrocytes, SYBR Green DNA, 72 h; series mostly up to 28.7 µM. The gist of the method: as §1
Assay [15] has as its system SC27B. The assay is described as above. As to conditions: P. falciparum in erythrocytes, SYBR Green DNA, 72 h; series mostly up to 28.7 µM. The gist of the method:
as §1

The subject of assay [16] is W2. The assay is described as above. As to conditions: P. falciparum in erythrocytes, SYBR Green DNA, 72 h; series mostly up to 28.7 µM. The gist of the method:
as §1

Assay [17] relates to UISO. Briefly: qHTS assay to identify novel small-molecules to repurpose for Merkel cell carcinoma treatment (AID 1296009). As to conditions: MCC and control cell lines, CellTiter-Glo viability, 72 h; series mostly up to 46 µM. The method in brief: as §3
Assay [18] has as its system NIH3T3. Described as above. To be noted: MCC and control cell lines, CellTiter-Glo viability, 72 h; at 44.8 µM (top of the series) unless noted. The gist of the method: as §3
The subject of assay [19] is TAB109. The assay is described as follows: qHTS profiling for inhibitors of Plasmodium falciparum proliferation (AID 504749). Note: potency is the fitted concentration of half-maximal effect. As to conditions: P. falciparum in erythrocytes, SYBR Green DNA, 72 h; series mostly up to 28.7 µM. The gist of the method: as §1
The test system of assay [20] is TAB113. Described as above. To be noted: P. falciparum in erythrocytes, SYBR Green DNA, 72 h; series mostly up to 28.7 µM. The gist of the method:
as §1
Note: nearly all actives have a fitted effect of over 60% in size.

For `O=C1C(c2[nH]c3ccccc3c2O)=Nc2ccccc21`, the Potency entry in assay [1] is “inactive”. In assay [2], the Potency is 14.1 µM (active). Also, the max response in [3] is 1.26%; in assay [6] it was 4.4%; in [7], 4.36%. In addition, the result in assay [4], in [5], in assay [8], in assay [9], in [10] and in assay [11] was inactive. The call in assay [12] and in assay [13] was inactive.

On to `Cc1cc(O)cc(C)c1Cl`, for which the Potency is 12 µM (active) in [14] and 7.57 µM (active) in [16]. The Potency entry in [15] is “inactive”. Also, the max response in assay [3] was -1.3%; in assay [6], 4.13%; in [7], 1.17%. Moreover, the result in [4], in assay [5], in assay [8], in assay [9], in [10] and in [11] was inactive. The outcome in assay [12], in assay [13] and in [17] was inactive.

For the compound `CCOC(=O)OC(C)OC(=O)[C@@H]1N2C(=O)[C@@H](NC(=O)[C@H](N)c3ccccc3)[C@H]2SC1(C)C` (stereo partly specified), the values for the max response in assay [3], in assay [4] and in assay [6] were -4.78%, -9.36% and -3.71%, respectively. Further, the call in assay [5], in assay [7], in assay [8], in [10], in [11] and in assay [12] was inactive. For the same compound, the compound was called inactive in assay [13], in assay [18] and in [17].

`O=C(O)c1ccc[n+]([O-])c1`: the Potency entry in assay [14], in [1], in [15], in assay [19], in [20] and in [2] was “inactive” each time. For the same compound, the Potency entry in [16] is “inactive”. The result in [3], in assay [5], in assay [7], in assay [8], in assay [10] and in assay [11] was inactive. The compound was called inactive in assay [12], in assay [13], in assay [18] and in assay [17]. Also, the max response in [4] is -0.144%; in assay [6], -1.65%.

For `CCN[C@H]1CN(CCCOC)S(=O)(=O)c2sc(S(N)(=O)=O)cc21`, the max response in [3] is 2.64%; in assay [4] it was -2.35%; in assay [6], 14.5%. For the same compound, the result in assay [5], in assay [7], in assay [8], in [10], in assay [11] and in assay [12] was inactive. In addition, the outcome in [13], in assay [18] and in [17] was inactive.

Consider `OCc1ccc(Cl)cc1Cl`, for which the Potency result in assay [14], in [1], in assay [15], in assay [19], in [20] and in assay [2] was “inactive” throughout. Also, the Potency entry in assay [16] was “inactive”. Moreover, the outcome in assay [3], in [5], in assay [7], in [8], in assay [10] and in assay [11] was inactive. The outcome in assay [12], in assay [13], in assay [18] and in assay [17] was inactive. The max response in assay [4] is -6.19%; in assay [6] it was -1.05%.

For the compound `O=c1[nH]c(=O)n([C@H]2C[C@H](O)[C@@H](CO)O2)cc1I`, the call in assay [3], in [5], in assay [7], in assay [8], in [10] and in [11] was inactive. The result in assay [12], in assay [13] and in assay [18] was inactive. Further, the max response in [4] is -0.666%; in [6] it was 5.94%.
